# Reference: PubChem BioAssay AID1347426 (Functional Genomics Laboratory (NCATS/FGL), 2020)
# Out of some 31,000 sequences screened, about 1,400 (4.5%) were called active.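 How the source made its calls: active means median seed-adjusted z-score above 1 or below -1; inactive means the rest.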 This excerpt belongs to a sample that is enriched for actives.
# Assay: Novel Modifiers of Survival Motor Neuron (SMN) Protein: Gene Identification via Genome-wide siRNA Screen;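 further: luminescence tracks full-length SMN protein made from the SMN2 reporter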
# Details: HEK293T SMN2-luciferase reporter, siRNA knockdown, 72 h; actives lie on both sides
# Outline: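 Genome-wide siRNA screen (10418 genes, 3 siRNAs each, 1 pmol per well) by reverse transfection in HEK293T cells stably carrying an SMN2-luciferase reporter; luminescence after 72 hours, normalized to negative-control siRNA, log10-transformed, MAD-scored.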
row,Sequence,median seed-adjusted z-score
1,GGAAAGAGUUCAGUCGGAATT against ZNF671,-0.0551 (inactive)
2,ACUCCAUCCUGAACCCUCATT against USP49,0.549 (inactive)
3,CCCUAAAUGUAUCUCGGAATT against GRIN3A,0.241 (inactive)
4,ACAUCUCCGAAAUCGCCUATT against SLC2A8,-0.105 (inactive)
5,GCAUAUUCCAAACUAGUGATT against STARD6,0.0605 (inactive)
6,GAGUGGACUGGGCAAAUCATT against 3-Sep,0.0683 (inactive)
7,AGAUGUGACUGGCUGGUCATT against LCN12,0.124 (inactive)
8,CCCAGAAGAUUACCUUUGATT against NARG1L,0.0121 (inactive)
9,GCUUAUCUCGGCAAUCAAATT against PAPPA2,-0.173 (inactive)
10,CAACUAGUGCAACCAGUAATT against ZNF207,-3.1 (active)
11,GCUCCAUCCUUAUUCAACATT against ZIK1,-0.0627 (inactive)
12,CAGACUCCCUCAUCACCAATT against ALAS1,-1.15 (active)
13,AAGGUAAAAUUGAAGAGUUTT against SERPINB9,0 (inactive)
14,GAUAGAAGCAUGGAAUUGATT against MRS2,1.38 (active)
15,CUCUUAUGUUGGAUAUGUATT against USP14,0 (inactive)
16,GGGCAACUCUUCAUCUACATT against SLC5A10,0.669 (inactive)
17,CCACUAGCACAUUCCGCAATT against RBP2,0.0132 (inactive)
18,CAACCAACCUGCAUCUAGATT against TRIM33,0.316 (inactive)
19,UUGUGGAUGUUGAACCUAATT against SNRPD1,-2.97 (active)
20,GGCUUCAUAUCUAGACUAATT against APOBEC3A,0.467 (inactive)
21,CCCUGUCCUUAGCACUCUATT against GFI1B,0.154 (inactive)
22,GGAAGUAAAUGUUGUUUUATT against CCL11,-0.221 (inactive)

row,Sequence,median seed-adjusted z-score
1,GGAACUACCAUGCAGGCUATT against ATP6V0B,0 (inactive)
2,GGAAAGCUCUUCGUCUGGATT against IFIT5,0 (inactive)
3,ACCACGCAUUAAAACCAAATT against PRKCE,0.568 (inactive)
4,GGGUUGGUUUGGGCCUGAATT against SOX12,0.478 (inactive)
5,CCCUUAAUCUACAAUAUCATT against PHTF1,0.0129 (inactive)
6,CAUCUUUGCUAGUAAUCUATT against UBA7,2.41 (active)
7,GUCACUUCAUGGGCAAGAATT against NMB,0.746 (inactive)
8,GGAAAGUUCUUUAGACUUATT against ZNF529,-0.243 (inactive)
9,GCCUUACAACUCUAAUGAATT against ZNF519,0.0162 (inactive)
10,CGACAUUGCCCUGCUCAAATT against ELA2B,-0.154 (inactive)
11,GCUGGUACAUGACAUCCGATT against GGT7,0.135 (inactive)
12,UCAGCUCCAUUAAUAGAAUTT against PAX8,0 (inactive)
13,GAACAGUGUUUGUCAGCAUTT against ASAH2,0.615 (inactive)
14,GGUUGGUCUCCUCUUCAUATT against PSMD10,0.265 (inactive)
15,CUCUGAGUAUGUGACCGAATT against XPNPEP1,-1.5 (active)
16,GGUUUGAUGUAGGCCCAAUTT against MTFMT,-0.0119 (inactive)
17,CAGAAGUUCUCAGACCUAATT against ZNF721,0.404 (inactive)
18,GGAUGUGGUAGUACAGAAATT against PSMD2,-1.44 (active)
19,AGCAGAUGGUUUUCGAGAATT against COPZ2,-1.23 (active)
20,GCGCAUUACUUUCUAGAAATT against PEX5L,0.0982 (inactive)
21,AGCACAUCUCGGUCCUCCATT against MAPK8IP2,0.284 (inactive)
22,CGACUUCAUUGUAAAGAAATT against LIPF,0.54 (inactive)

row,Sequence,median seed-adjusted z-score
1,AGUACAUCGCGGAUCUGUATT against RCN3,-2.44 (active)
2,GGGAGGUAGUAAUCCUACATT against PPP1R12B,0.416 (inactive)
3,CACUAGAUCGCGAUAAUAATT against DDB1,0.231 (inactive)
4,GCCUAUUCAUCGGAAGGUATT against SENP2,0 (inactive)
5,GGCUCUCAGAUUGUUGACATT against GABARAPL2,0.528 (inactive)
6,GUCUUUACUCUUCAACUGATT against THBS4,-0.28 (inactive)
7,GCUUAUGGUUGAUCAGUUATT against RNF7,-1.18 (active)
8,CGUCAUCAGACUCAAUGAATT against 12-Sep,0.286 (inactive)
9,GCUCAUGGUUGAUGAUUCUTT against RABGGTA,-0.0601 (inactive)
10,GGGACCGAGAGAUCAGAUATT against PPAP2C,-1.12 (active)
11,GAAGAACCCUGGUCUUUCATT against CARD14,-0.104 (inactive)
12,UGAUCAACCUCAAGACGGATT against MED16,-0.6 (inactive)
13,GCUUCUAUUUAGUCACGAATT against AKAP9,-1.22 (active)
14,GCACCUACUUCAUCUAUAGTT against EDA,0.316 (inactive)
15,CGUCUUUCCAGAAUUCAAATT against HGS,1.16 (active)
16,GACAGGACGUGAACAUGCATT against SLC22A18AS,0.0382 (inactive)
17,GGAUAACUUCUCCUUGUCATT against PRM3,0.249 (inactive)
18,GCGGUAAACUCGACACGUUTT against MARK3,0.271 (inactive)
19,GCUGCGAGCUCGAAACUUUTT against SEC14L4,-0.714 (inactive)
20,GGACAGUCUUCUGUAUGCATT against RBM39,-1.82 (active)
21,GCCGUUACCAUGGAACUUUTT against GSPT2,0.846 (inactive)
22,AAUGCAUUGUGAACCCAUUTT against GNGT2,-0.289 (inactive)

row,Sequence,median seed-adjusted z-score
1,GAAUAUUGCAAUAGACUUATT against ZNF678,0.172 (inactive)
2,GACUGACAUUGAGAUUACATT against CCT3,-0.416 (inactive)
3,GGCUUCUUCUCGUGCAUCATT against KCNK3,0 (inactive)
4,GAACUAGGAGAUACAAUAUTT against ELOVL6,0.742 (inactive)
5,GGACGACACGUUCUACCUGTT against ENDOG,-0.336 (inactive)
6,CCAUGACUGUCAAUCGUCATT against GFM1,-0.0641 (inactive)
7,GAACCUCUAUUGUGGACAATT against TMEM1,-0.191 (inactive)
8,GGCUAUACAGGGUAGACAATT against PXDNL,-0.186 (inactive)
9,CAACGAUGGUGUACUACAATT against ABCC9,0.376 (inactive)
10,CCAUAACAUUCACAAGUGUTT against TRPS1,-0.125 (inactive)
11,GCUCCAAAUGGAGAGUGUATT against PRKCDBP,0.244 (inactive)
12,GCAUUUCACCAUUCAAACATT against PCSK9,0.146 (inactive)
13,GGAGCUCACUGACGAGAAUTT against POLR2C,-2.95 (active)
14,UCCACUGCCCAAUAAAUAUTT against PYDC1,-1.44 (active)
15,AGACCAAGAGCGCAUCAAATT against JUNB,-0.224 (inactive)
16,GGAACUCUAUGGUCAUCUATT against SSTR1,0.285 (inactive)
17,GCCUGGUACUACUAGCUUUTT against TRPC5,-1.14 (active)
18,GCGUUAUCCUCGUACCUUUTT against STC2,-0.00039 (inactive)
19,CACCAGACAUCAAAAUCAATT against ATF7,0.903 (inactive)
20,GCCUUCUACACUUACAUGATT against EVX1,1 (active)
21,CAGCAUUUAUCAAGUCUUATT against BMP6,0.301 (inactive)
22,CGGAUUCCAGGAAUGCUAATT against EIF5B,1.68 (active)

row,Sequence,median seed-adjusted z-score
1,GGCUGUACAUCGAUAGCUATT against PGM1,0.136 (inactive)
2,GAGAGGUACCAGACCAUGATT against POLM,-1.55 (active)
3,AGAUCAACCUGCUUCCCGATT against PDK2,-0.481 (inactive)
4,GAUCUACCGAAUACAAGAATT against GPR171,-0.449 (inactive)
5,CCAGGUUUAUGUAGAAGUUTT against NMI,0.982 (inactive)
6,GAUGAUAUCCUACUAGGCATT against CD302,0.0818 (inactive)
7,GAGCAGUCGCGAGAAGAUUTT against PPP1R12C,-0.535 (inactive)
8,GGAAGCGAAUACUACUAUUTT against ST6GALNAC3,-0.205 (inactive)
9,GGAUUUUAUUCUUCACCGUTT against RBMS3,0.0976 (inactive)
10,CAAGUGCGAUAUCACCUUATT against IL4,-0.192 (inactive)
11,GGAAUAUGAGGUGACCGUUTT against IL17RA,-1.29 (active)
12,GGGCUGCAAGUGGAAUUCATT against NR1H3,0.426 (inactive)
13,GUCUGGAGAUCAUAUUUUUTT against PIM3,-1.01 (active)
14,GAUGGAUUCUUGUUCCGUUTT against KCTD16,0.00219 (inactive)
15,GGAGGGCAUUGUCACUAAATT against MCM3,0.339 (inactive)
16,ACACCAGGGUUGUCUACAATT against LCAT,0.526 (inactive)
17,GGCAGAUAUUUAAGCCUAUTT against HDAC2,-1.27 (active)
18,CCACGCUCAUCAUCUCCAATT against SLC4A2,-0.539 (inactive)
19,CCGUAGCAAUAGUAGGUGUTT against UBA5,-0.105 (inactive)
20,GAGAGACCCUCGUCCUUUATT against CYP20A1,-0.796 (inactive)
